Sampled rows, rich in hits. Any-hit rate of the full collection: about 2.4%.
Rpn11 inh – blocks the human proteasome subunit Rpn11 | O00487 | inhibition, % at 20 µM | AID 588493 | 360,000 compounds, 0.59% hits | human 26S proteasome, Ub4-pepOG fluorescence polarization; 20S core pre-blocked with epoxomicin;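 active means inhibition at 20 µM, scaled to each plate's controls, above about 33%, limit read from the data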
Target sequence (O00487 whole entry, looked up): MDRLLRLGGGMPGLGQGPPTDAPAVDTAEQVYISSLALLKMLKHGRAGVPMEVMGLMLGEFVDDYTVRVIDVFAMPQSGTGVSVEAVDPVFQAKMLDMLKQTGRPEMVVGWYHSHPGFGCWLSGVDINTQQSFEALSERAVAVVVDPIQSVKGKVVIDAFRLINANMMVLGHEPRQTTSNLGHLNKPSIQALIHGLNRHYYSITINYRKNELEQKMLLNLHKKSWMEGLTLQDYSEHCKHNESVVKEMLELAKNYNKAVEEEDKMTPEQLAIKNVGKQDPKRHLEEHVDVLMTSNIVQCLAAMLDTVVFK
PP5 primary – blocks human protein phosphatase 5 activity | P53041 | purified PP5c, OMFP substrate fluorescence | inhibition, % at 6.7 µM | 320,000 compounds, 0.18% hits;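 active means inhibition above the campaign's mean inhibition across all tested compounds plus 3 SD, cut at about 9.5% in these data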;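 further: 0% = DMSO only and 100% = 100 µM cantharidin control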
PP1 inh – blocks human PP1-alpha phosphatase, a PP5 counter-screen; P62136; purified PP1alpha, OMFP fluorescence; inhibition, % at 6.7 µM; 320,000 compounds, 0.9% hits; AID 2235;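 active means inhibition above the mean inhibition of all tested compounds plus 3 SD, computed separately for each screening campaign, cut at about 15% in these data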
Target sequence (P62136 whole entry, looked up): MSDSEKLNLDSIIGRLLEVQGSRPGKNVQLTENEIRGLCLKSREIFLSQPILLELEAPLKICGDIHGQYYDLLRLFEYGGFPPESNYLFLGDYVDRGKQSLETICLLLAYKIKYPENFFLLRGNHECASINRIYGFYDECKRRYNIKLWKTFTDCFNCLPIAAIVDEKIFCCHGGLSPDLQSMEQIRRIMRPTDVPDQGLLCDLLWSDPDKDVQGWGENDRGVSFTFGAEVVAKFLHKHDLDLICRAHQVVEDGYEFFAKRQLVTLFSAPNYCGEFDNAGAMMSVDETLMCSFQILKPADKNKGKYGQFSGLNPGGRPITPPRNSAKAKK
PREPL inhibitor – inhibitors of human prolyl oligopeptidase-like enzyme PREPL. recombinant PREPL, fluorescence polarization activity-based probe. 320,000 compounds, 0.68% hits. AID 2751. inhibition, % at 5.96 µM. Q4J6C6;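 further: 0% = enzyme with DMSO and 100% = wells lacking enzyme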
NadD inh – inhibitors of Staphylococcus aureus NadD | inhibition, % at 20 µM | purified NadD enzyme, colorimetric absorbance read-out | 360,000 compounds, 0.78% hits; in the data active means inhibition above about 26%
PREPL inh cf – human PREPL inhibition, confirmation. AID 2803. inhibition, % at 5.96 µM. 2,000 compounds, 67% hits. shares compounds with PREPL inhibitor. recombinant PREPL, fluorescence polarization activity probe;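 further: 0% = protein with DMSO and 100% = wells lacking protein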
* marks the source's active call; other numbers are inactive results. Unless noted, no stated cut-off is given here; in the data, active means inhibition above about 43%; inactive means the rest.

How did CC(=O)c1ccc2c(c1)N(CCCN1CCC(CCO)CC1)c1ccccc1S2 do in these assays?
Rpn11 inh: -29.1; PP5 primary: -1.1; PP1 inh: -1.5; PREPL inhibitor: 40.3; NadD inh: -7.3

How did Cc1cc(C)cc(NC(=O)C2CCN(S(=O)(=O)c3ccc4c(c3)NC(=O)C(C)S4)CC2)c1 (stereo not drawn) do in these assays?
Rpn11 inh: 11.5; PP5 primary: 6.5; PP1 inh: 4.3; PREPL inhibitor: 6.0; NadD inh: 3.4

Results for COC(=O)c1ccccc1OCCOCCOc1cccc2ccc(C)nc12 ?
Rpn11 inh: 3.4; PP5 primary: -0.3; PP1 inh: 3.8; PREPL inhibitor: 48.7*; NadD inh: 1.6; PREPL inh cf: 1.5

What do the screens show for `COc1cccc(N2CCN(c3ncnc4c3[nH]c3ccccc34)CC2C)c1` (stereo not drawn)?
PP5 primary: 2.9; PP1 inh: 3.8; PREPL inhibitor: 46.0*; PREPL inh cf: 45.7*

What do the screens show for `O=C(COc1ccccc1F)Nc1c2c(nn1-c1ccccc1)CS(=O)(=O)C2`?
Rpn11 inh: 0.2; PP5 primary: 4.8; PP1 inh: 1.7; PREPL inhibitor: -6.3; NadD inh: -6.2

How did COc1ccc(OC)c(NC2c3ncccc3C(=O)N2Cc2ccco2)c1 (stereo not drawn) do in these assays?
Rpn11 inh: 1.1; PP5 primary: 0.7; PP1 inh: 1.4; PREPL inhibitor: 12.1; NadD inh: -0.6

How did COc1ccc(-c2cn[nH]c2-c2ccc(OCc3ccccc3)cc2O)cc1OC do in these assays?
Rpn11 inh: -10.6; PP5 primary: 4.2; PP1 inh: 0.3; PREPL inhibitor: 49.4*; NadD inh: 3.7; PREPL inh cf: 31.6

How did CSc1ccc(NC(=O)NCCCN2CCN(c3ccccc3F)CC2)cc1 do in these assays?
Rpn11 inh: -0.6; PP5 primary: -0.9; PP1 inh: -1.0; PREPL inhibitor: 43.3*; NadD inh: -7.0; PREPL inh cf: 41.6

What do the screens show for `CCc1noc(C)c1C(=O)N1CCN(S(=O)(=O)c2ccc(C)cc2)CC1`?
Rpn11 inh: -2.0; PP5 primary: 0.0; PP1 inh: -3.5; PREPL inhibitor: 5.6; NadD inh: 4.4

What do the screens show for `CCCS(=O)(=O)NC(=O)C1(C)CCCN(C(=O)c2ccc3ccccc3n2)C1` (stereo not drawn)?
Rpn11 inh: -0.2; NadD inh: -2.5

What do the screens show for `CC(C)c1cc(NCC2CCCO2)n2c(nc3ccccc32)c1C#N` (stereo not drawn)?
Rpn11 inh: -3.6; PP5 primary: 3.7; PP1 inh: 2.4; PREPL inhibitor: 8.1; NadD inh: 0.0

How did COc1cc(NC(=O)CN2C(=O)C(=O)N(C3CCCC3)C2=O)cc(OC)c1 do in these assays?
Rpn11 inh: 3.6; PP5 primary: 2.3; PP1 inh: -0.2; PREPL inhibitor: 1.5; NadD inh: -3.2

How did O=C(NCCc1c[nH]c2ccccc12)C(=O)NCC(c1ccco1)N1CCN(c2ccccc2)CC1 (stereo not drawn) do in these assays?
Rpn11 inh: 3.2; PP5 primary: 2.3; PP1 inh: 1.1; PREPL inhibitor: 45.6*; NadD inh: -2.0; PREPL inh cf: 32.7

What do the screens show for `CN(C)CCc1cc2c(c3c1ccc1ccccc13)OCO2`?
Rpn11 inh: -8.1; PP5 primary: 1.4; PP1 inh: 3.9; PREPL inhibitor: 67.8*; NadD inh: -11.1; PREPL inh cf: 59.1*

What do the screens show for `O=C1c2c(O)ccc(O)c2C(=O)c2c(NCCNCCO)ccc(NCCNCCO)c21`?
Rpn11 inh: 42.7*; PP5 primary: 3.1; PP1 inh: 21.0*; PREPL inhibitor: 101.5*; NadD inh: -1.0; PREPL inh cf: 98.2*

What do the screens show for `Cc1ccc2c(c1)c1c3n2CCCNC3CCC1` (stereo not drawn)?
Rpn11 inh: -0.2; PP5 primary: 7.3; PP1 inh: -8.4; PREPL inhibitor: 44.6*; NadD inh: 1.0; PREPL inh cf: 43.5*

Results for COC(=O)/C=C1\SC(=NC(=O)c2ccc(OC)cc2)NC1=O ?
Rpn11 inh: 16.6; PP5 primary: 3.8; PP1 inh: -1.1; PREPL inhibitor: 6.8; NadD inh: 17.7

What do the screens show for `CCC[C@@H](CN1CCC[C@H]1CN1C(N)=NC[C@H]1C(C)C)N1C[C@@H](Cc2ccccc2)N(CCCC2CCCC2)C1=N`?
Rpn11 inh: -14.6; PREPL inhibitor: 56.6*; NadD inh: 0.7; PREPL inh cf: 55.1*

Results for CNc1cc(C)nc(-n2nc(C)cc2C)n1 ?
Rpn11 inh: -3.9; PP5 primary: -0.4; PP1 inh: 5.0; PREPL inhibitor: 4.1; NadD inh: -1.0

Results for CN(C)c1ccc(C(CNC(=O)c2ccccc2Br)c2c[nH]c3ccccc23)cc1 (stereo not drawn) ?
Rpn11 inh: -13.5; PP5 primary: 0.9; PP1 inh: -0.6; PREPL inhibitor: 55.5*; NadD inh: 6.1; PREPL inh cf: 30.6

What do the screens show for `C[C@H](CO)N1C[C@H](C)[C@@H](CN(C)Cc2ccncc2)Oc2c(NS(=O)(=O)c3ccc(Cl)cc3)cccc2C1=O`?
Rpn11 inh: -4.8; PREPL inhibitor: 48.4*; NadD inh: 0.4; PREPL inh cf: 45.4*

What do the screens show for `CC1Cc2cc(-c3csc(N)n3)ccc2O1` (stereo not drawn)?
Rpn11 inh: -4.2; PP5 primary: 0.9; PP1 inh: -2.1; PREPL inhibitor: -0.4; NadD inh: -0.3

How did CC(Oc1ccccc1F)C(=O)NNC(=O)c1ccc(F)c(S(=O)(=O)N2CCOCC2)c1 (stereo not drawn) do in these assays?
Rpn11 inh: -3.6; NadD inh: -4.9

How did Cc1c(CCOC(=O)c2cc([N+](=O)[O-])cc([N+](=O)[O-])c2)sc[n+]1CC(=O)c1ccc(Br)cc1 do in these assays?
Rpn11 inh: 2.5; PP5 primary: 3.2; PP1 inh: 4.7; PREPL inhibitor: 53.6*; NadD inh: 24.1; PREPL inh cf: 70.5*

Results for COc1ccc2c(c1)c(/C=N/Nc1ccc(C(=O)O)cc1)c(C)n2C ?
Rpn11 inh: 5.1; PP5 primary: 0.3; PP1 inh: -2.0; PREPL inhibitor: 13.8; NadD inh: 0.9

Results for CC(=O)Nc1ccc(C=NNc2ccc(S(=O)(=O)Nc3ccccc3C(=O)O)cc2[N+](=O)[O-])cc1 ?
Rpn11 inh: -20.6; PREPL inhibitor: 37.2; NadD inh: 11.2

How did COc1ccc(NC(=O)c2cc(C3CCCCN3S(=O)(=O)c3ccccc3)on2)c(C)c1 (stereo not drawn) do in these assays?
Rpn11 inh: 2.7; NadD inh: -5.4

What do the screens show for `FC(F)(F)c1cnc(Sc2nc3nccc(-c4ccc(Cl)cc4)n3n2)c(Cl)c1`?
Rpn11 inh: -0.6; PP5 primary: 1.5; PP1 inh: 5.8; PREPL inhibitor: 5.6; NadD inh: -3.0

What do the screens show for `CN1C=CC=C/C1=C1\SC(=S)N(c2ccccc2)C1=O`?
Rpn11 inh: 1.3; PP5 primary: 2.7; PP1 inh: 0.7; PREPL inhibitor: -6.7; NadD inh: -4.4
